Results published in article PMC4336329 (PLoS ONE, 2015).
The whole screen tested about 310,000 compounds, of which about 14,000 (4.5%) showed an effect of 50% or more. Effects have a minus sign here. The sample holds strong results, similar compounds and a random draw of the others, so the mix is not that of the screen.

Target: human ether-à-go-go-related gene (hERG) potassium channel (human, UniProt Q12809)
Experiment: primary screen, population patch clamp on CHO cells stably expressing hERG; higher = less effect of the substance
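Note: peak tail current of the secondary pulse compared with the same well before compound.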

human ether-à-go-go-related gene (hERG) potassium channel, sequence (Q12809 whole entry, looked up): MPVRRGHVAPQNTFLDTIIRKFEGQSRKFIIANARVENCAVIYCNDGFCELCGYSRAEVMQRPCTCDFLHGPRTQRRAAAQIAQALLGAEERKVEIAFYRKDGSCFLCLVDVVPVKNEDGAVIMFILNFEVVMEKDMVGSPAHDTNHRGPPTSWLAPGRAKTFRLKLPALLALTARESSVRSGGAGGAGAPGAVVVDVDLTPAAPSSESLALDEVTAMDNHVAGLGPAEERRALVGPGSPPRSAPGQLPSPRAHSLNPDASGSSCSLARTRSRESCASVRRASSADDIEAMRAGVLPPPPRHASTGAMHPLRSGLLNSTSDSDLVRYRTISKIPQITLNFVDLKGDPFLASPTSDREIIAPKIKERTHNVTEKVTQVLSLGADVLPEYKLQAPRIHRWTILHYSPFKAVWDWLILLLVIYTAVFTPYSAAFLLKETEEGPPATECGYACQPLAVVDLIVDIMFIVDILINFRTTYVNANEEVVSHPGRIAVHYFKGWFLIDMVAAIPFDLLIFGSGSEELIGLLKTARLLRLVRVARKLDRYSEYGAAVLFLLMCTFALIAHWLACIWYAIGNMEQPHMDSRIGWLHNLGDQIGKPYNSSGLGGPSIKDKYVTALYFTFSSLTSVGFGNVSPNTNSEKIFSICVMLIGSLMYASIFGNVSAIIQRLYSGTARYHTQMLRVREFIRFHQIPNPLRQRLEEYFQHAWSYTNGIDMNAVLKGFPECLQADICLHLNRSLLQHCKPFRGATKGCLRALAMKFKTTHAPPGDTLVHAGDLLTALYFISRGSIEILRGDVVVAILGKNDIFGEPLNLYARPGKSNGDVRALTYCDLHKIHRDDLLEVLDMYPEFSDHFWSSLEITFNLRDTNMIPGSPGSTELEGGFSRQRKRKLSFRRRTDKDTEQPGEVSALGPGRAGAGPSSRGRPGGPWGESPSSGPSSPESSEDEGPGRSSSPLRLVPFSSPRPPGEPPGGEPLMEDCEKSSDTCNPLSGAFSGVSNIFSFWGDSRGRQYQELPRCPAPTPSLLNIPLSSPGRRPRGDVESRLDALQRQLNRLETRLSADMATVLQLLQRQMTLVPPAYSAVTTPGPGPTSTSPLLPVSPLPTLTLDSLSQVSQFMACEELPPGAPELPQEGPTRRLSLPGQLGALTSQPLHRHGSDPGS

| Compound | hERG current change (%, negative = inhibition) at 10uM |
| --- | --- |
| O=C(CSc1nnc(-c2ccncc2)n1Cc1ccco1)Nc1ccccc1F | -20.4% |
| O=C(Nc1ccccc1)N1CCCN(c2nccc(C(F)(F)F)n2)CC1 | -5.36% |
| COc1ccc(Cn2c(CCC(=O)Nc3ccccc3)nc3cccnc32)cc1 | -9.7% |
| Cn1c(SCC(=O)N/N=C/C=C/c2ccccc2[N+](=O)[O-])nc2ccccc21 | -1.36% |
| O=C(N/N=C/c1cn(-c2ccccc2)nc1-c1cccs1)c1ccncc1 | -10.2% |
| COc1ccc(CCn2c(=N)c(C(=O)NCc3ccco3)cc3c(=O)n4cccc(C)c4nc32)cc1 | -75.6% |
| CC(=O)c1cccc(NC(=O)c2ccco2)c1 | 7.09% |
| COc1ccc(CNc2ncc(-c3ccccc3)n2C)c2ccccc12.O=C(O)C(=O)O | -34.5% |
| CN(C(=O)C1CCCN(c2ncnc3c2nc2n3CCCCC2)C1)c1cccc(Cl)c1 (stereo not drawn) | -45.9% |
| CC(=O)c1c(C)[nH]c(C(=O)CSc2nnc(-c3ccco3)n2Cc2ccccc2)c1C | -61.5% |
| CCn1c(=O)c2sccc2n2c(CCCC(=O)N3CCN(c4ccccn4)CC3)nnc12 | -17.6% |
| O=C(Nc1nccs1)C1CCCN(S(=O)(=O)c2cccc3cccnc23)C1 (stereo not drawn) | -3.72% |
| O=C(NC1CCCC1)C(=O)N(Cc1cccnc1)C(C(=O)NCC1CCCO1)c1ccco1 (stereo not drawn) | 38.2% |
| CC(C)=CC(=O)N1CCCC(N2CCN(c3ccc(F)cc3)CC2)C1 (stereo not drawn) | -0.816% |
| Cc1cccc(NC(=O)CN(C)CC(=O)NC(c2ccccc2)c2ccccc2)c1C | -30.5% |
| Cc1cccc(OCC(=O)OCC(=O)c2c(N)n(C)c(=O)n(C)c2=O)c1 | -13.1% |
| CCCCN1C[C@H](C)[C@@H](CC(=O)NCc2ccccc2)C1=O | -10.5% |
| CCOc1ccc(N(CC(=O)Nc2cccc(Br)c2)S(C)(=O)=O)cc1 | -1.12% |
| CCC1Oc2ccc(C)cc2N(CC(=O)NC2CCCCC2)C1=O (stereo not drawn) | 5.8% |
| COC(=O)CC1SC(=O)NC1=Nc1ccc(OC)cc1 (stereo not drawn) | 1.66% |
| Cc1cc(C(=O)N/N=C/c2ccc(OC(=O)c3ccccc3Br)cc2)n[nH]1 | 3.23% |
| O=C1C2C3C=CC(C3)C2C(=O)N1c1ccc(-c2nc3ccccc3c(=O)o2)cc1 (stereo not drawn) | 19.6% |

| Compound | hERG current change (%, negative = inhibition) at 10uM |
| --- | --- |
| O=C(Nc1ccc2c(c1)OCO2)Oc1ccccc1 | -7.16% |
| Cc1cc(N2CCOCC2)nc2ccc(NC(=S)NCCC(C)C)cc12 | -64.1% |
| CCOC(=O)C1CCN(C/C=C/c2ccccc2OC)CC1 | -20.5% |
| CC1Cc2ccccc2N1C(=O)CSc1nnc(N)s1 (stereo not drawn) | 13% |
| CC1CCN(C(=O)C(Cc2ccccc2)NS(=O)(=O)c2ccc3c(c2)oc(=O)n3C)CC1 (stereo not drawn) | -2.38% |
| COc1cccc(C(=O)NCC2(c3ccccc3)CCCC2)c1OC | 3.79% |
| CC(=O)Nc1ccc(S(=O)(=O)N2CCC(C(=O)c3ccc(F)cc3)CC2)cc1 | -34.6% |
| CC(C)C(c1nnnn1Cc1cccs1)N1CCN(C2CCCC2)CC1 (stereo not drawn) | -30.9% |
| COc1ccccc1N(CC(O)CN1CCOCC1)S(=O)(=O)c1ccccc1 (stereo not drawn) | 12.7% |
| N#CCCN(Cc1cccnc1)C(=O)Nc1cccc(Cl)c1 | -10.9% |
| O=[N+]([O-])c1ccccc1N/N=C1\CC2CC=CC12 (stereo not drawn) | 46.5% |
| O=C(C1CC1)N1CCN(c2ccc(O)cc2)CC1 | -17.3% |
| CCCN(CCC)CCCNc1ccc2nnc(-c3ccc(F)cc3)n2n1 | -55.9% |
| O=[N+]([O-])c1ccc(N2CCCCC2)c(Cl)c1N1CCCCC1 | 3.77% |
| COc1ccc2sc(-c3ccc(SC)cc3)c(C#CC(C)(C)O)c2c1 | 11.6% |
| COCCN1Cc2cccc(C(=O)Nc3ccc(S(=O)(=O)N4CCCCC4)cc3)c2C1=O | -4.49% |
| N#Cc1nc(COc2ccc(F)cc2)oc1NCCN1CCOCC1 | -12.9% |
| COc1ccc(NC(=O)Cn2nnc(C(=O)NCc3ccc4c(c3)OCO4)c2N)cc1 | 18.4% |
| COC(=O)Cn1c(=NC(=O)c2ccc(Cl)s2)sc2cc(F)ccc21 | 20% |
| CCOC(=O)c1cc(-c2ccc(OC)cc2)n(CCC(=O)NC2CCN(Cc3ccccc3)CC2)c1C | -65.7% |
| Cc1ccc(CN2C(=O)C(CC(C)C)Nc3ncnc(N4CCN(c5ccccn5)CC4)c32)cc1.O=C(O)C(F)(F)F (stereo not drawn) | -43.3% |
| Cl.O=C1C2C3C=CC(C4CC34)C2C(=O)N1CCCCN1CCN(c2ccc(F)cc2)CC1 (stereo not drawn) | -69.3% |

| Compound | hERG current change (%, negative = inhibition) at 10uM |
| --- | --- |
| CS(=O)(=O)N1CCC(C(=O)Nc2cc(Cl)cc(Cl)c2)CC1 | 4.85% |
| Cc1ncc(CN2CCC(CO)(Cc3ccccc3)CC2)s1 | -7% |
| CCN1CCN(C(=O)c2ccc(COc3ccc(Cl)cc3)o2)CC1 | -52.5% |
| CN(c1ccc(OCC(=O)NCCc2ccccc2)cc1)S(=O)(=O)c1ccc(Cl)cc1 | 15.2% |
| O=C(Nc1ccc(Cl)c(Cl)c1)C1C2C=CC3(O2)C1C(=O)N(CCN1CCCCC1)C3C(=O)NC1CCCCC1 (stereo not drawn) | -60.8% |
| O=C(C[n+]1ccccc1)N/N=C/c1ccc(Cl)cc1.[Cl-] | -5.76% |
| COc1ccccc1CC(=O)N(Cc1ccccc1)c1ccc(C)cc1 | -16% |
| CSc1ccc(CN2CCN(C(=O)c3ccncc3)CC2)cc1 | -21.4% |
| COc1ccc(Br)cc1CNc1ccccc1.O=C(O)C(=O)O | 9.4% |
| C[C@]12C=CC(=O)C=C1CC[C@@H]1[C@@H]2[C@@H](O)C[C@@]2(C)[C@H]1CC[C@]2(O)C(=O)COC(=O)CCC(=O)NCCc1ccc(O)cc1 | 12.8% |
| COc1ccc2c(Cl)c(C(N)=O)sc2c1 | 1.91% |
| c1ccc(Cc2nc3ccccc3n2Cc2ccccc2)cc1 | -53.4% |
| Cc1ccc(-c2nn(C)c(=O)c3ccccc23)cc1S(=O)(=O)N1CCCC1 | -40.6% |
| O=C(NCc1ccncc1)C1CCC(=O)N(CCc2ccc(Cl)cc2)C1 (stereo not drawn) | -65.5% |
| CCOC(=O)c1ccc(CNC(=O)CCC(=O)O)cc1 | 4.15% |
| COc1ccc(NC(C)=O)cc1NC(=O)c1ccc(Cl)cc1 | -18.2% |
| O=C(CN1C(=O)c2cccc3cccc1c23)N1CCN(c2ccc(F)cc2)CC1 | 9.69% |
| CCOC(=O)N1CCN(S(=O)(=O)c2ccc(C(=O)Nc3sc4c(c3C#N)CC(C)(C)NC4(C)C)cc2)CC1 | 14.6% |
| O=C(CO/N=C/c1ccc(OC(F)F)cc1)NCc1ccc(F)cc1 | -79.2% |
| O=C1CCc2ccccc2N1 | 16.5% |
| CCOc1cc(CN2CCC(CO)(Cc3cccc(C(F)(F)F)c3)CC2)ccc1OC | -76.6% |
| CCCOc1ccc(N2C(=O)CC(N3CCOCC3)C2=O)cc1 (stereo not drawn) | -3.38% |

| Compound | hERG current change (%, negative = inhibition) at 10uM |
| --- | --- |
| COc1cc2c(c(OC)c1OC)-c1c(cc3c(c1OC)OCO3)C[C@H](C)[C@@](C)(O)C2 | 28.4% |
| O=[N+]([O-])c1ccc(CNc2cccc(F)c2)s1 | -32.3% |
| CCCc1nc2oc3c(=O)[nH]cnc3c2c2c1CCCC2 | -56.5% |
| O=C(NC1C2CC3CC(C2)CC1C3)c1ccc2c(c1)OCO2 (stereo not drawn) | -5.92% |
| Cc1ccc(-n2c(C)nc3ccsc3c2=O)cc1 | 1.42% |
| O=[N+]([O-])c1ccccc1S(=O)(=O)Oc1ccc(/C=N/n2cnnc2)cc1 | -40.6% |
| CN(C)CCNC(=O)c1nn(C)c2c1CCc1ccccc1-2 | -12.4% |
| CC(OC(=O)c1ccc2c(c1)C(=O)N(Cc1ccncc1)C2=O)C(=O)Nc1cccc(Cl)c1Cl (stereo not drawn) | -11.1% |
| O=C(CNS(=O)(=O)c1ccccc1)N1CCN(Cc2ccccc2)CC1 | 5.89% |
| CCCn1c(CN2CCCCC2C)nc2c1c(=O)n(C)c(=O)n2C (stereo not drawn) | 3.04% |
| COCCC(=O)N1CCCC(CCC(=O)NCc2ccc(F)c(F)c2)C1 (stereo not drawn) | 22.8% |
| Cc1ccc(CSc2nnc(C)c(=O)[nH]2)cc1 | 10.9% |
| CCOc1ccc(NC(=O)Cn2cc(C(=O)CC)c3ccccc32)cc1 | 14.7% |
| O=C(CC1Sc2ccccc2NC1=O)OCc1cc(=O)oc2cc(O)ccc12 (stereo not drawn) | -51.7% |
| Cc1ccc(OCC(O)CN2CCN(Cc3ccc4c(c3)OCO4)CC2)c(C)c1.Cl (stereo not drawn) | -57.1% |
| CC(C)N1C(=O)CCC1C(=O)N1CCC(Cc2ccccc2)CC1 (stereo not drawn) | -25.3% |
| CC(C)C(c1nnnn1Cc1ccc(F)cc1)N1CCN(Cc2ccc3c(c2)OCO3)CC1 (stereo not drawn) | -43.3% |
| CC(NC(=O)CN1c2cccc3cccc(c23)S1(=O)=O)c1ccc(S(N)(=O)=O)cc1 (stereo not drawn) | -25.1% |
| CN(C)c1ccc(/C=N/NC(=O)c2sccc2-n2cccc2)cc1 | 12.2% |
| COc1cc(-c2nc(CN3CCN(CC(C)C)C(=O)[C@@H]3C)c(C)o2)ccc1F | -14.2% |
| CCCCOc1ccc(/C=C/C(=O)N(CC)CC(=O)Nc2ccc3c(c2)OCCO3)cc1OC | -28.9% |
